The values that follow come from PubChem BioAssay (NCI).

Compounds without any hit were thinned out: in the full panel of roughly 83,000, 20% have a hit.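 Method: cells in 96-well plates; compound added at one concentration; 48 h incubation; percent growth measured; values under 10 scored active.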 Values without a mark were called inactive. Activity calls are given as the source filed them.

Some test systems named below: MOLT-4 leukemia; RPMI-8226 leukemia; OVCAR-8 ovarian; OVCAR-5 ovarian; OVCAR-4 ovarian; SK-OV-3 ovarian; IGROV1 ovarian; OVCAR-3 ovarian; HS 578T breast; NCI/ADR-RES ovarian; T-47D breast; BT-549 breast; MDA-MB-435 melanoma; SW-620 colon; MCF7 breast; HCT-116 colon; HCC-2998 colon; KM12 colon.
Holding throughout (assay): NCI-60 one-dose screen, 48 h (100 = growth as untreated, 0 = no growth, -100 = all killed)
Holding throughout (details): 10 µM unless noted

With `Cc1ccc2c(C(C[N+](=O)[O-])c3cccs3)c(-c3ccccc3)[nH]c2c1` (stereo unspecified), the growth in the assay with MOLT-4 leukemia was 16.2%; with RPMI-8226 leukemia, 11.8%; in the assay with OVCAR-8 ovarian it was 33%; with OVCAR-5 ovarian it was 58.8%; in the assay with OVCAR-4 ovarian, 38%; in the assay on SK-OV-3 ovarian, 22.7%. For the same compound, the growth was 31.4% in the assay on IGROV1 ovarian; 10.2% with OVCAR-3 ovarian; -11.7% (active) in the assay on HS 578T breast; 11.7% with NCI/ADR-RES ovarian; 14.6% in the assay with T-47D breast; 33.8% with BT-549 breast. Besides, the growth in the assay on MDA-MB-435 melanoma is -31.1% (active); with SW-620 colon, 18.5%; in the assay with MCF7 breast it was 17.8%; in the assay on HCT-116 colon it was 23.2%; with HCC-2998 colon, 40.3%; in the assay on KM12 colon, 21.4%.
Turning to `Clc1ccc(N2COOC3(OOC2)C2CC4CC(C2)CC3C4)cc1`, the growth in the assay on MOLT-4 leukemia was 56.9%; with RPMI-8226 leukemia, 35.6%; with OVCAR-8 ovarian, 46.6%; in the assay with OVCAR-5 ovarian it was 70.4%; with OVCAR-4 ovarian it was 87.1%; in the assay on SK-OV-3 ovarian, 92.9%. In addition, the growth was -52.9% (active) in the assay with IGROV1 ovarian; 4.41% (active) in the assay with OVCAR-3 ovarian; 75.9% with HS 578T breast; -13.3% (active) in the assay on NCI/ADR-RES ovarian; 49.1% with T-47D breast; 68.7% in the assay on BT-549 breast. In addition, the growth was 53.1% in the assay with MDA-MB-435 melanoma; 75.3% in the assay on SW-620 colon; 50.4% in the assay with HCT-116 colon; 102% in the assay with HCC-2998 colon; 36% in the assay on KM12 colon.
Take `CC1=C(CN)C2=C(C)C3(CC3)[C@@](C)(O)C(=O)C2=C1`: the growth was 96.7% in the assay on MOLT-4 leukemia; 114% in the assay with RPMI-8226 leukemia; 84.2% with OVCAR-8 ovarian; 97.9% in the assay on OVCAR-5 ovarian; 93.2% with OVCAR-4 ovarian; 102% in the assay with SK-OV-3 ovarian. Moreover, the growth in the assay on IGROV1 ovarian is 94.8%; in the assay with OVCAR-3 ovarian, 101%; in the assay on HS 578T breast it was 86%; in the assay with NCI/ADR-RES ovarian it was 93.8%; in the assay on T-47D breast, 88.6%; with BT-549 breast, 63.3%. For the same compound, the growth in the assay on SW-620 colon is 90.7%; with MCF7 breast it was 85.1%; in the assay on HCT-116 colon it was 90.4%; in the assay with HCC-2998 colon it was 92%; in the assay with KM12 colon, 101%.
As for `CC(=O)OCC1O[C@@H]([S-])C(OC(C)=O)[C@H](OC(C)=O)[C@@H]1OC(C)=O.[Au+].c1ccc(CN2[CH-]N(Cc3ccccc3)C(c3ccccc3)=C2c2ccccc2)cc1`, the growth is 11.2% in the assay with MOLT-4 leukemia; -2.4% (active) in the assay on RPMI-8226 leukemia; 53.2% in the assay with OVCAR-8 ovarian; 93% in the assay on OVCAR-5 ovarian; 60.2% with OVCAR-4 ovarian; 56.9% in the assay on SK-OV-3 ovarian. Also, the growth in the assay with IGROV1 ovarian is 14.3%; with OVCAR-3 ovarian it was -18.5% (active); in the assay on HS 578T breast, 43.5%; in the assay on NCI/ADR-RES ovarian, 98.7%; with T-47D breast, -37.1% (active); in the assay with BT-549 breast, -30.2% (active). Further, the growth is 48.4% in the assay with MDA-MB-435 melanoma; 8.97% (active) in the assay on SW-620 colon; -3.49% (active) in the assay with MCF7 breast; 18.8% in the assay on HCT-116 colon; -57.4% (active) in the assay with HCC-2998 colon; 59.6% in the assay with KM12 colon.
In the case of `NC(=Nc1ccccc1)N[N+](=O)[O-]`, the growth in the assay with MOLT-4 leukemia was 89.2%; in the assay with RPMI-8226 leukemia, 104%; with OVCAR-8 ovarian it was 119%; in the assay with OVCAR-5 ovarian it was 91.4%; in the assay on OVCAR-4 ovarian it was 96.5%; in the assay on SK-OV-3 ovarian, 98.4%. Moreover, the growth with IGROV1 ovarian is 121%; in the assay on OVCAR-3 ovarian, 110%; with HS 578T breast, 97.5%; in the assay on NCI/ADR-RES ovarian, 101%; with T-47D breast it was 97%; with BT-549 breast it was 88.5%. In addition, the growth in the assay on MDA-MB-435 melanoma is 118%; in the assay on SW-620 colon it was 97.8%; in the assay on MCF7 breast, 100%; with HCT-116 colon, 101%; in the assay with HCC-2998 colon, 98.8%; in the assay with KM12 colon it was 106%.
Take `CC1(C)N=C(N)N=C(N)N1c1ccc(OCCCNC(=O)Nc2ccc(S(=O)(=O)F)cc2)c(Cl)c1`: the growth in the assay on MOLT-4 leukemia was 33.4%; with RPMI-8226 leukemia it was 24.6%; in the assay on OVCAR-8 ovarian, 31.5%; in the assay with OVCAR-5 ovarian, 48%; in the assay with OVCAR-4 ovarian, 54.3%; in the assay on SK-OV-3 ovarian it was 58.5%. Further, the growth is 17.9% with IGROV1 ovarian; 27.4% with OVCAR-3 ovarian; 83.6% with HS 578T breast; 115% in the assay on NCI/ADR-RES ovarian; 52.4% with T-47D breast; 60.9% in the assay with BT-549 breast. Moreover, the growth in the assay on MDA-MB-435 melanoma was 31.5%; in the assay on SW-620 colon, 20.6%; with MCF7 breast, 18.4%; in the assay on HCT-116 colon, 14.8%; with HCC-2998 colon, 15.3%; in the assay with KM12 colon, 22%.
For the compound `COc1ccc2c(c1)c(C1(O)CC(CSC#N)OC1=O)cn2C(=O)c1ccc(Cl)cc1` (stereo unspecified), the growth was 93.2% in the assay on MOLT-4 leukemia; 91.9% with RPMI-8226 leukemia; 98.8% in the assay on OVCAR-8 ovarian; 99.4% with OVCAR-5 ovarian; 101% in the assay with OVCAR-4 ovarian; 109% in the assay with SK-OV-3 ovarian. Besides, the growth in the assay with IGROV1 ovarian is 77.2%; in the assay on OVCAR-3 ovarian it was 108%; with HS 578T breast, 101%; in the assay on NCI/ADR-RES ovarian, 92.5%; in the assay on T-47D breast, 100%; with BT-549 breast, 97.6%. Further, the growth in the assay with MDA-MB-435 melanoma was 98.9%; with SW-620 colon it was 105%; in the assay with HCT-116 colon, 97%; in the assay with HCC-2998 colon, 95.1%; in the assay with KM12 colon, 97.7%.
Take `Cc1ccc(S(=O)(=O)F)cc1C(=O)O`: the growth is 99.6% in the assay with MOLT-4 leukemia; 100% in the assay with RPMI-8226 leukemia; 116% in the assay with OVCAR-8 ovarian; 102% in the assay with OVCAR-5 ovarian; 110% in the assay on OVCAR-4 ovarian; 88.3% with SK-OV-3 ovarian. Besides, the growth was 102% with IGROV1 ovarian; 109% with OVCAR-3 ovarian; 112% in the assay with HS 578T breast; 105% in the assay with NCI/ADR-RES ovarian; 91.6% with T-47D breast; 111% in the assay with BT-549 breast. For the same compound, the growth in the assay on MDA-MB-435 melanoma is 86.9%; in the assay on SW-620 colon, 109%; in the assay with MCF7 breast, 111%; in the assay on HCT-116 colon, 111%; with HCC-2998 colon, 108%; with KM12 colon it was 109%.
